The source of these data is article PMC6212790, “How bacterial xenogeneic silencer rok distinguishes foreign from self DNA in its resident genome”.

In all, about 33,000 sequences were measured (“e-score”: median about -0.038, highest 2% from about 0.33 on). Many of the other results were omitted from the sample, so the highest values are more common in it than they were.

For the test, the target named is T1, GST-Rok-C97-191 (Bacillus subtilis subsp. subtilis str. …, UniProt O34857 97-191).
T1 sequence: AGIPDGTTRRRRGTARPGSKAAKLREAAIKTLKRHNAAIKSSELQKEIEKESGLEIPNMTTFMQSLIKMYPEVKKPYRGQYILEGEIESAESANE
The test is described as follows: protein binding microarray; Rok is a gene silencer of Bacillus subtilis; high values mean tight binding. As to conditions: protein: recombinant; tags: GST (pTH5325, pDEST15-Magic modified); dsDNA, one strand shown. Put shortly: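 Every oligonucleotide joins a 25-mer constant primer to a 35-mer variable part drawn from a de Bruijn sequence of order 10, so each non-palindromic 8-mer appears at least 32 times and each palindromic 8-mer 16 times. The preference for every 8-mer is reported as a unitless, rank-based enrichment score (E-score). This score spans 0.5 for the most favored 8-mer to −0.5 for the most disfavored.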
On to GCAATCTA, for which the binding signal is 0.307 E-score. Turning to GTCTACTA, the binding signal turned out to be 0.29 E-score.

For TAGTAGCA, the binding signal came out at 0.316 E-score. Turning to GAATAAAA, the binding signal is 0.119 E-score. Next, GATAGACC: 0.022 E-score. With TAGTTTAA, the binding signal came out at 0.345 E-score. Turning to ACATCCTG, the binding signal was -0.137 E-score. CATAGTAA: the binding signal is 0.272 E-score. In the case of GGTATAGA it was 0.221 E-score.

For the sequence AATCTACG, the binding signal stood at 0.36 E-score.

On to AGATATAG, for which the binding signal is 0.188 E-score. In the case of AGTTAAAA it was 0.324 E-score; in that of ATAATTAA, 0.298 E-score; in that of ATCAGCTA, 0.165 E-score. In the case of GAAGTATA it was 0.164 E-score; in that of TACGGCCA, -0.0766 E-score. In the case of AATAGTGT it was 0.242 E-score. Consider CACAATGA, for which the binding signal came to 0.00707 E-score.

In the case of CTTATTTA, the binding signal is 0.184 E-score. Next, CAGCAATA: 0.203 E-score; ATTTGCTG: -0.0116 E-score; CTAATGTA: 0.185 E-score. In the case of GAAAGATA it was 0.329 E-score. Next, AGCCAATA: -0.0503 E-score.

With TAATATTA, the binding signal amounted to 0.287 E-score. Take CATCCCTA: the binding signal was -0.0266 E-score. Next, ATCTAGTA: 0.31 E-score; CTTTCTCA: -0.12 E-score. In the case of TAAAACTA it was 0.334 E-score; in that of CTAACTCC, -0.00723 E-score. Next, ACCTACTC: 0.0493 E-score. Regarding CTATACCA, the binding signal worked out at 0.201 E-score. With AAAGTAGA, the binding signal came out at 0.298 E-score. In the case of CATGGAAC it was -0.0493 E-score; in that of CCGGACAA, -0.145 E-score. In the case of ACGCGGAA it was -0.0676 E-score; in that of AATTCGAT, 0.215 E-score.

As for ACCTGTGC, the binding signal is -0.159 E-score. CGTAGTAG: the binding signal turned out to be 0.223 E-score.

For AACTAGGT, the binding signal is 0.318 E-score.

Consider AAAGGTCA, for which the binding signal is -0.146 E-score.

As for GTATATTA, the binding signal is 0.371 E-score.

With AATCTACA, the binding signal is 0.365 E-score. Next, CGAATCAA: -0.196 E-score; ATTAACTA: 0.367 E-score; AGCTCGGG: -0.116 E-score. Next, AGTCAAAG: -0.141 E-score; AACTACGG: 0.19 E-score; ATGTACTA: 0.376 E-score. In the case of ACCTTCCG it was -0.0992 E-score; in that of AATTAGTA, 0.408 E-score; in that of ACTTTCGC, 0.0461 E-score.

With GATAATAA, the binding signal stood at 0.174 E-score. Regarding CTGACAAG, the binding signal amounted to -0.143 E-score.

For GAATAATA, the binding signal came to 0.349 E-score. Consider GGTAGTAA, for which the binding signal worked out at 0.396 E-score. In the case of GCTACGGA it was -0.0221 E-score; in that of ATTTCGCG, 0.158 E-score; in that of AACTACGA, 0.283 E-score. Regarding ACTACCAC, the binding signal came to 0.383 E-score. Next, CAGCTACA: 0.0422 E-score; CTACTAGC: 0.256 E-score. In the case of TAGACCCA it was 0.00211 E-score. In the case of AAGCTGCC it was -0.171 E-score; in that of ACTAGTAG, 0.404 E-score.

CTAGTTCA: the binding signal was 0.0257 E-score.

For GCAGATAC, the binding signal was determined as -0.00726 E-score.

GCTAGTTA: the binding signal turned out to be 0.284 E-score. In the case of TCAGCCCA it was -0.191 E-score; in that of CTGTAATC, 0.13 E-score. Next, GTGGTAGA: 0.433 E-score; AATCGCCA: -0.00284 E-score; CGAGCAAG: -0.0658 E-score. Take AGAGATAC: the binding signal worked out at 0.166 E-score. For the sequence ACATCGAG, the binding signal is 0.0748 E-score.

With GGTCCCAA, the binding signal is -0.183 E-score. In the case of ACATACTA it was 0.305 E-score; in that of TGACTAAA, 0.0396 E-score; in that of AATATCGT, 0.204 E-score.

Take AACAGAGG: the binding signal amounted to -0.0648 E-score. Next, TGTATTAA: 0.294 E-score; ATGCCCTA: -0.00598 E-score; GTATTTTA: 0.376 E-score. Next, CAAATATA: 0.346 E-score; AGTATATG: 0.264 E-score; ATATAATG: 0.3 E-score. Next, AGTAGATA: 0.456 E-score.

As for CGAATGAG, the binding signal was -0.0259 E-score. Next, GTATACTA: 0.338 E-score; CATACTAG: 0.285 E-score; GAATGGTA: 0.39 E-score.

With TACTTCTA, the binding signal was determined as 0.374 E-score. Next, AAATACGT: 0.343 E-score; CGCAGAAG: -0.171 E-score; ATTACCTA: 0.337 E-score. Next, ATAGATAG: 0.267 E-score; AATCTATC: 0.421 E-score. In the case of CAAAGGAG it was -0.156 E-score; in that of TACCTATA, 0.375 E-score. In the case of ATGAATTC, the binding signal was determined as 0.0443 E-score. In the case of CGATTATC it was 0.0925 E-score.

For AGTCCTCC, the binding signal was -0.0852 E-score. Next, AATATAAT: 0.23 E-score.

Regarding TGAAAGCA, the binding signal is 0.0344 E-score. With ATATAAAC, the binding signal was 0.33 E-score. In the case of AACTAGCA it was 0.346 E-score. In the case of TAATACTA it was 0.401 E-score; in that of GAGTTTCA, -0.0326 E-score. Take GTAATCTA: the binding signal worked out at 0.313 E-score.

As for ATAATGTC, the binding signal turned out to be 0.112 E-score. On to AATATTCC, for which the binding signal came out at 0.106 E-score. Next, AATAACCG: 0.184 E-score. As for CAACTATA, the binding signal was 0.277 E-score. Turning to GAGTATTA, the binding signal is 0.187 E-score. Turning to AATGGCGG, the binding signal was -0.112 E-score. In the case of ATTTTCTG it was -0.0553 E-score; in that of GCTAGCCA, 0.153 E-score; in that of ATGGCGCA, -0.0193 E-score. On to AGTACTTG, for which the binding signal turned out to be 0.296 E-score. On to CCATTAAA, for which the binding signal was -0.149 E-score. Next, ACAACGAG: -0.0859 E-score. In the case of CATGCCCC it was -0.186 E-score. As to AATAAAAA, the binding signal is 0.295 E-score. Next, CATGTACC: 0.227 E-score. Next, CAGAACTA: 0.309 E-score.

For the sequence CAGGGCCA, the binding signal amounted to -0.145 E-score.

For GGTATCTA, the binding signal was 0.23 E-score. In the case of AAACTAAG it was 0.251 E-score. AAGTAGAC: the binding signal is 0.021 E-score. In the case of GAGAAAAA it was 0.0631 E-score. Next, AGCTCGCA: -0.0853 E-score; AAATCTGT: 0.141 E-score. Next, AATGTATG: 0.309 E-score.

With GGACAGAC, the binding signal is -0.0976 E-score. In the case of AATATTAT it was 0.21 E-score. Next, ATTAATAA: 0.234 E-score; CACTGACG: 0.009 E-score. Next, AAGTGTCG: 0.0859 E-score; AATCCGAA: 0.0539 E-score; GTATACCA: 0.267 E-score. Take CCGCAAAA: the binding signal was -0.142 E-score. Next, AGACTAGA: 0.199 E-score; ATTTTCCG: 0.329 E-score. In the case of ATGTAGGA it was 0.201 E-score; in that of GCTTACAC, -0.028 E-score. In the case of CTAACTAC it was 0.348 E-score; in that of GTAATAAC, 0.0936 E-score.

Take GTACCTAC: the binding signal came to 0.349 E-score. In the case of ATAGTAAG it was 0.278 E-score; in that of CGGTAGAG, -0.0194 E-score.

Turning to CAAAGTAG, the binding signal was determined as 0.194 E-score. In the case of GTGGCAAA it was 0.0701 E-score; in that of CCAAGTTC, -0.0242 E-score. For the sequence GTATAGTA, the binding signal is 0.25 E-score. Next, CAGGTCAA: -0.108 E-score; GCATCCAA: -0.0621 E-score.

On to GACTTTAC, for which the binding signal was -0.0515 E-score. In the case of GTAAGATA it was 0.229 E-score; in that of TACTGTAA, 0.323 E-score. As to CATATGTA, the binding signal is 0.36 E-score. Next, ATTAATTA: 0.391 E-score; ACTGACCA: -0.00734 E-score. In the case of CAGGTAGA it was 0.223 E-score. In the case of TACCCTCA it was -0.129 E-score; in that of GAAGCTAC, 0.309 E-score.

Regarding ATGCTACC, the binding signal came to 0.00967 E-score. Next, CCTATTAG: 0.16 E-score; CTCCTTGA: -0.109 E-score. In the case of GGAATCTA it was 0.339 E-score. Next, AACTAGTG: 0.376 E-score. Regarding AAAATGCA, the binding signal came to 0.153 E-score. In the case of GAACGGGA it was -0.108 E-score; in that of GAGAACGA, -0.104 E-score; in that of GGATACTA, 0.167 E-score.

GTAGTATA: the binding signal is 0.428 E-score.
